This note sets out measurements from the supplement of paper PMC11634586.

The structures appear in SMILES notation. Where a name gives a salt, the structure may show the parent alone.

For the test, the system named is NCI-H1688. Put plainly: inhibition of cell viability relative to untreated control (fraction); higher = stronger growth inhibition, active = 0.5 or more. The settings on record: 30 µM; 24 h. An outline of the steps: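 NCI-H1688 small cell lung cancer cells were seeded at 3 × 10^3 cells/well in 96-well plates and treated 24 h later with a natural compound library (TargetMol) at 30 µM for 24 h, at 37°C with 5% CO2. Viability was read in triplicate with Cell Counting Kit-8 as absorbance at 450 nm. Inhibition of cell viability is expressed as a fraction, derived from viability normalised to the untreated control.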
Take `CC[C@]12CCCN3CCc4c(n(c5ccccc45)[C@@](O)(C(=O)OC)C1)[C@@H]32` [Vincamine]: the “inhibition of cell viability” value was 0.408 (inactive).
As for `NC(N)=O`, the “inhibition of cell viability” value is -0.0194 (inactive).
In the case of `O=C[C@H](NS(=O)(=O)O)[C@@H](O)[C@H](O)[C@H](O)CO` [N-Sulfo-glucosamine sodium salt] it was 0.162 (inactive); in that of `COc1cc(/C=C/C(=O)O)cc(OC)c1OC` [3,4,5-Trimethoxycinnamic acid], 0.124 (inactive).
In the case of `O=C1c2c(O)cc(O)cc2OC(c2ccc(O)c(O)c2)C1O` (stereo not drawn) [Taxifolin (Dihydroquercetin)], the “inhibition of cell viability” value is 0.086 (inactive).
Take `N[C@H]1C(O)O[C@H](CO)[C@@H](O)[C@@H]1O` (stereo partly drawn) [Glucosamine hydrochloride]: the “inhibition of cell viability” value is 0.0567 (inactive).
Regarding `CC(=O)OC1CC2CCC1(C)C2(C)C` (stereo not drawn) [Bornyl acetate], the “inhibition of cell viability” value is -0.214 (inactive).
In the case of `CC(C)c1cc(C(C)C)c(CC(=O)NS(=O)(=O)Oc2c(C(C)C)cccc2C(C)C)c(C(C)C)c1` [Avasimibe] it was 0.757 (active); in that of `COC1=C(OC)C(=O)C(C/C=C(\C)CC/C=C(\C)CC/C=C(\C)CC/C=C(\C)CC/C=C(\C)CC/C=C(\C)CC/C=C(\C)CC/C=C(\C)CC/C=C(\C)CCC=C(C)C)=C(C)C1=O` [Coenzyme Q10 (CoQ10)], -0.0281 (inactive); in that of `C[C@]12CC[C@@H]3c4ccc(O)cc4CC[C@H]3[C@@H]1CC[C@@H]2O` [Estradiol], 0.296 (inactive).
Regarding `O=c1[nH]cnc2nc[nH]c12` [6-Hydroxypurine], the “inhibition of cell viability” value is -0.00202 (inactive).
In the case of `CC1(C)CC[C@]2(C(=O)O)[C@H](O)C[C@]3(C)C(=CC[C@@H]4[C@@]5(C)CC[C@H](O)[C@@](C)(C=O)[C@@H]5CC[C@]43C)[C@@H]2C1` [Quillaic Acid] it was 0.0942 (inactive).
The figure for `O=C1C[C@@H](c2ccc(O[C@@H]3O[C@H](CO)[C@@H](O)[C@H](O)[C@H]3O)cc2)Oc2cc(O)ccc21` [Liquiritin] is 0.0621 (inactive); for `C[C@H](CCC(=O)NCCS(=O)(=O)O)[C@H]1CC[C@H]2[C@@H]3[C@@H](O)C[C@@H]4C[C@H](O)CC[C@]4(C)[C@H]3CC[C@]12C` [Tauroursodeoxycholic Acid] it is 0.00688 (inactive).
On to `COc1ccc([C@@H]2OC[C@H]3[C@@H]2CO[C@@H]3c2ccc(O[C@@H]3O[C@H](CO)[C@@H](O)[C@H](O)[C@H]3O)c(OC)c2)cc1OC` [Forsythin], for which the “inhibition of cell viability” value is -0.0217 (inactive).
For the compound `C=CCc1ccc(O)c(-c2cc(CC=C)ccc2O)c1` [Magnolol], the “inhibition of cell viability” value is -0.288 (inactive).
On to `OC[C@H]1O[C@@H](O[C@@H]2OC=C[C@H]3[C@H](O)[C@@H]4O[C@]4(CO)[C@@H]23)[C@H](O)[C@@H](O)[C@@H]1O` [Catalpol], for which the “inhibition of cell viability” value is -0.0576 (inactive).
As for `C[N+](C)(C)CC(O)CC(=O)[O-]` (stereo not drawn) [L(-)-Carnitine], the “inhibition of cell viability” value is 0.123 (inactive).
In the case of `O=C(O)/C=C/c1ccc(O)cc1` [p-Coumaric acid] it was 0.0191 (inactive).
As to `COc1ccc2c(c1OC)C(=O)O[C@@H]2[C@H]1c2c(cc3c(c2OC)OCO3)CCN1C` [Noscapine hydrochloride], the “inhibition of cell viability” value is 0.323 (inactive).
`Nc1ncnc2c1ncn2[C@@H]1O[C@H](COP(=O)(O)O)[C@@H](O)[C@H]1O` [Adenosine 5'-monophosphate]: the “inhibition of cell viability” value is -0.0048 (inactive).
Turning to `N[C@@H](Cc1cc(I)c(Oc2cc(I)c(O)c(I)c2)c(I)c1)C(=O)O` [L-Thyroxine], the “inhibition of cell viability” value is 0.22 (inactive).
With `O=C(O)[C@]1(O)C[C@@H](O)[C@@H](O)[C@H](O)C1` [Quinic acid], the “inhibition of cell viability” value is 0.126 (inactive).
`Oc1cc(O)c2c(c1)OC(c1ccc(O)c(O)c1)C(OC1(c3ccc(O)c(O)c3)Oc3cc(O)cc(O)c3C(O)C1O)C2` (stereo not drawn) [Proanthocyanidins]: the “inhibition of cell viability” value is -0.126 (inactive).
As to `O[C@H]1[C@H](O)[C@@H](O)[C@H](O)[C@@H](O)[C@H]1O` [Inositol], the “inhibition of cell viability” value is -0.137 (inactive).
Take `COC(=O)c1ccc(O)c(OC)c1` [Methyl Vanillate]: the “inhibition of cell viability” value is -0.221 (inactive).
For the compound `Cc1cc(O)cc(O)c1C(=O)O` [Orsellinic acid], the “inhibition of cell viability” value is -0.313 (inactive).
As for `C=C1CC[C@@H]2[C@](C)(CO)[C@H](O)CC[C@@]2(C)[C@@H]1C/C=C1/C(=O)OC[C@H]1O` [Andrographolide], the “inhibition of cell viability” value was 0.853 (active).
On to `OC[C@H]1O[C@H](OC[C@H]2O[C@H](OC[C@H]3O[C@H](O[C@]4(CO)O[C@H](CO)[C@@H](O)[C@@H]4O)[C@H](O)[C@@H](O)[C@@H]3O)[C@H](O)[C@@H](O)[C@H]2O)[C@H](O)[C@@H](O)[C@H]1O` [D-Stachyose tetrahydrate], for which the “inhibition of cell viability” value was -0.0317 (inactive).
For `CC1(C)CC[C@]2(C(=O)O)CC[C@]3(C)C(=CC[C@@H]4[C@@]5(C)CCC(=O)C(C)(C)[C@@H]5CC[C@]43C)[C@@H]2C1` [Oleanonic Acid], the “inhibition of cell viability” value is 0.342 (inactive).
Regarding `N[C@@H](Cc1c[nH]c2ccc(O)cc12)C(=O)O` [L-5-Hydroxytryptophan], the “inhibition of cell viability” value is 0.0989 (inactive).
In the case of `COC1=CC(=O)C[C@@H](C)[C@]12Oc1c(Cl)c(OC)cc(OC)c1C2=O` [Griseofulvin] it was 0.615 (active).
The figure for `CCCCCCCCCCCCCCCC(=O)O` [Palmitic acid] is 0.0796 (inactive).
For `c1ccc2c(Cc3c[nH]c4ccccc34)c[nH]c2c1` [3,3'-Diindolylmethane], the “inhibition of cell viability” value was 0.12 (inactive).
Turning to `O=c1c2cc(O)c(O)cc2oc2cc(O)c([C@@H]3O[C@H](CO)[C@@H](O)[C@H](O)[C@H]3O)c(O)c12` [Mangiferin], the “inhibition of cell viability” value is -0.186 (inactive).
For the compound `O=c1cc(-c2ccccc2)oc2cc(O)cc(O)c12` [Chrysin], the “inhibition of cell viability” value is 0.197 (inactive).
In the case of `O=c1c(O)c(-c2ccc(O)c(O)c2)oc2cc(O)ccc12` [Fisetin] it was 0.0255 (inactive).
For the compound `CC(=O)c1ccc(O)c(C(=O)O)c1` [5-Acetylsalicylic acid], the “inhibition of cell viability” value is 0.0598 (inactive).
